Consider five compounds from PubChem BioAssay.

Assay [1] in a line: binders of probe aFSTL3 on microarray, primary screen, stem cell growth factor project, biochemical, small-molecule microarray, fluorescence 635/667 (AID 1064).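 Also: measures binding of the biotinylated anti-FSTL3 antibody to printed compounds.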 Particulars: higher = more signal.
A short description of assay [2]: binders from COS7 lysate, DM2A8 probe, primary screen, torsin A project, cell lysate, small-molecule microarray, fluorescence 635/667 (AID 1065). The following applies: higher = more signal, COS7 lysate expressing mutant human TOR1A.
The nature of assay [3]: binders of probe aFGF2 on microarray, primary screen, stem cell growth factor project, biochemical, small-molecule microarray, fluorescence 635/667 (AID 1067).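 Also: measures binding of biotinylated aFGF2 protein to printed compounds on slides; z-score merges feature fluorescence and signal-to-noise across triplicate slides.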 The following applies: higher = more signal.
Assay [4] is described as follows: binders of probe aFGF10 on microarray, primary screen, stem cell growth factor project, biochemical, small-molecule microarray, fluorescence 635/667 (AID 1071).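 Also: score merges 667 nm spot intensity and signal to noise from triplicate slides.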 The following applies: higher = more signal.
The target of assay [5] is Neurogenic locus notch homolog protein 2 (Homo sapiens) (UniProt Q04721). Nature of the assay: Notch2 binders on small-molecule microarrays, primary screen, biochemical, small-molecule microarray, 635 nm fluorescence, stem cell growth factors (AID 1073). The following applies: Notch2 binding, higher = more signal.
The target in assay [6] is Pro-neuregulin-1, membrane-bound isoform (Homo sapiens) (UniProt Q02297). Nature of the assay: NRG1 binders on small-molecule microarrays, primary screen, psychiatric disease protein project, biochemical, small-molecule microarray, fluorescence 635/667 (AID 1075).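 Also: score combines 667 nm spot fluorescence with signal to noise.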 Particulars: NRG1 binding, 635 nm fluorescence, higher = more signal.
Assay [7] relates to Neuregulin-1 EGF-like domain. Nature of the assay: binders of neuregulin-1 EGF-like domain, primary screen, biochemical, small-molecule microarray, 635 nm fluorescence (AID 1081).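 Also: binding of the protein to compounds printed on small-molecule microarray slides.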 Particulars: small-molecule microarray binding, higher = more signal.
A short description of assay [8]: FRG1 promoter luciferase signal modulators, primary screen, FRG1 inhibition for FSHD, cell-based, C2C12 myotubes, firefly/Renilla luciferase, luminescence (AID 1084). Particulars: higher = more signal, called active from +8 up or from −8 down.
Assay [9] in a line: binders of probe aFST on microarray, primary screen, stem cell growth factor project, biochemical, small-molecule microarray, fluorescence 635/667 (AID 1086).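 Also: score merges 667 nm fluorescence with signal-to-noise of each printed compound spot.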 Particulars: higher = more signal.
The nature of assay [10]: binders of probe aHhip on microarray, primary screen, stem cell growth factor project, biochemical, small-molecule microarray, fluorescence 635/667 (AID 1087).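 Also: score merges spot fluorescence at 667nm with spot signal to noise ratio.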 The following applies: higher = more signal.
The subject of assay [11] is PRMT1 (protein arginine N-methyltransferase 1). Nature of the assay: PRMT1 binders on small-molecule microarrays, primary screen, biochemical, small-molecule microarray, 635 nm fluorescence (AID 1088).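 Also: binding of Prmt1 protein to compounds spotted on small-molecule microarray slides.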 The following applies: small-molecule microarray binding, higher = more signal.
Assay [12] can be described thus: yeast growth modulation, basal conditions, primary screen, YJM789 clinical isolate, OD600, 24 h (AID 1089).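 Also: growth of clinical yeast isolate S. cerevisiae YJM 789 seeded 1000 cells per well; test concentration not given here.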 The following applies: S. cerevisiae YJM789 growth, higher = more signal, called active from +8 up or from −8 down.
The nature of assay [13]: fission yeast growth modulation, primary screen, strain 972, OD600, 24 h, no modulator (AID 1090).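 Also: basal condition with compound alone and no growth modifier present; test concentration not given here.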 Particulars: S. pombe 972 growth, higher = more signal, called active from +8 up or from −8 down.
Assay [14] in a line: S. cerevisiae growth modulation with rapamycin, primary screen, strain BY4716, OD600, 96 h (AID 1091). Also: test concentration not given here. The following applies: higher = more signal, called active from +8 up or from −8 down.
The target in assay [15] is Torsin-1A-interacting protein 2 (Homo sapiens) (UniProt Q8NFQ8). The assay can be described thus: LULL1 binders on small-molecule microarray, primary screen, cell lysate, human LULL1 lysate, 635/667 nm fluorescence (AID 1092).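 Also: probe is lysate of COS7 cells overexpressing human LULL1; score merges per-feature 667 nm fluorescence with signal-to-noise.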 The following applies: hLULL1 lysate binding, 635 nm fluorescence, higher = more signal.
The nature of assay [16]: E. coli growth modulation, two-sided OD650, primary screen, E. coli filamentation project, strain DRC41, 24 h (AID 1093).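 Also: MC1000 strain lacking acrAB efflux and sulA so SOS filamentation is blocked; test concentration not given here.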 Particulars: OD650, 24 h, higher = more signal, called active from +8 up or from −8 down.
Assay [17] in a line: small-molecule microarray binders of probe aLefty2, primary screen, biochemical, biotinylated probe, 635/667 nm fluorescence (AID 1094).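 Also: score merges spot fluorescence near 667 nm with spot signal-to-noise ratio.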 The following applies: higher = more signal.
In assay [18] the test system is Noggin (protein binding on small-molecule microarray). Nature of the assay: Noggin binders on small-molecule microarray, primary screen, biochemical, 635/667 nm fluorescence (AID 1095).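 Also: score merges 667 nm feature fluorescence with signal to noise over triplicate slides.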 Particulars: 635 nm fluorescence, higher = more signal.
Assay [19] deals with Neurogenic locus notch homolog protein 3 (Homo sapiens) (UniProt Q9UM47). Nature of the assay: NOTCH3 binders on small-molecule microarray, primary screen, biochemical, 635/667 nm fluorescence (AID 1096). The following applies: NOTCH3 binding, 635 nm fluorescence, higher = more signal.
A short description of assay [20]: small-molecule microarray binders of probe aEGFR, primary screen, biochemical, biotinylated probe, 635/667 nm fluorescence (AID 1097).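 Also: probe is a biotinylated anti-EGFR antibody binding compounds printed on slides; score combines fluorescence near 667 nm and signal to noise of each spot.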 Particulars: higher = more signal.

SMILES strings stand for the structures. The source made the active and inactive calls.

Chain of Neurogenic locus notch homolog protein 2 (Homo sapiens) (Q04721 whole entry, looked up, canonical isoform): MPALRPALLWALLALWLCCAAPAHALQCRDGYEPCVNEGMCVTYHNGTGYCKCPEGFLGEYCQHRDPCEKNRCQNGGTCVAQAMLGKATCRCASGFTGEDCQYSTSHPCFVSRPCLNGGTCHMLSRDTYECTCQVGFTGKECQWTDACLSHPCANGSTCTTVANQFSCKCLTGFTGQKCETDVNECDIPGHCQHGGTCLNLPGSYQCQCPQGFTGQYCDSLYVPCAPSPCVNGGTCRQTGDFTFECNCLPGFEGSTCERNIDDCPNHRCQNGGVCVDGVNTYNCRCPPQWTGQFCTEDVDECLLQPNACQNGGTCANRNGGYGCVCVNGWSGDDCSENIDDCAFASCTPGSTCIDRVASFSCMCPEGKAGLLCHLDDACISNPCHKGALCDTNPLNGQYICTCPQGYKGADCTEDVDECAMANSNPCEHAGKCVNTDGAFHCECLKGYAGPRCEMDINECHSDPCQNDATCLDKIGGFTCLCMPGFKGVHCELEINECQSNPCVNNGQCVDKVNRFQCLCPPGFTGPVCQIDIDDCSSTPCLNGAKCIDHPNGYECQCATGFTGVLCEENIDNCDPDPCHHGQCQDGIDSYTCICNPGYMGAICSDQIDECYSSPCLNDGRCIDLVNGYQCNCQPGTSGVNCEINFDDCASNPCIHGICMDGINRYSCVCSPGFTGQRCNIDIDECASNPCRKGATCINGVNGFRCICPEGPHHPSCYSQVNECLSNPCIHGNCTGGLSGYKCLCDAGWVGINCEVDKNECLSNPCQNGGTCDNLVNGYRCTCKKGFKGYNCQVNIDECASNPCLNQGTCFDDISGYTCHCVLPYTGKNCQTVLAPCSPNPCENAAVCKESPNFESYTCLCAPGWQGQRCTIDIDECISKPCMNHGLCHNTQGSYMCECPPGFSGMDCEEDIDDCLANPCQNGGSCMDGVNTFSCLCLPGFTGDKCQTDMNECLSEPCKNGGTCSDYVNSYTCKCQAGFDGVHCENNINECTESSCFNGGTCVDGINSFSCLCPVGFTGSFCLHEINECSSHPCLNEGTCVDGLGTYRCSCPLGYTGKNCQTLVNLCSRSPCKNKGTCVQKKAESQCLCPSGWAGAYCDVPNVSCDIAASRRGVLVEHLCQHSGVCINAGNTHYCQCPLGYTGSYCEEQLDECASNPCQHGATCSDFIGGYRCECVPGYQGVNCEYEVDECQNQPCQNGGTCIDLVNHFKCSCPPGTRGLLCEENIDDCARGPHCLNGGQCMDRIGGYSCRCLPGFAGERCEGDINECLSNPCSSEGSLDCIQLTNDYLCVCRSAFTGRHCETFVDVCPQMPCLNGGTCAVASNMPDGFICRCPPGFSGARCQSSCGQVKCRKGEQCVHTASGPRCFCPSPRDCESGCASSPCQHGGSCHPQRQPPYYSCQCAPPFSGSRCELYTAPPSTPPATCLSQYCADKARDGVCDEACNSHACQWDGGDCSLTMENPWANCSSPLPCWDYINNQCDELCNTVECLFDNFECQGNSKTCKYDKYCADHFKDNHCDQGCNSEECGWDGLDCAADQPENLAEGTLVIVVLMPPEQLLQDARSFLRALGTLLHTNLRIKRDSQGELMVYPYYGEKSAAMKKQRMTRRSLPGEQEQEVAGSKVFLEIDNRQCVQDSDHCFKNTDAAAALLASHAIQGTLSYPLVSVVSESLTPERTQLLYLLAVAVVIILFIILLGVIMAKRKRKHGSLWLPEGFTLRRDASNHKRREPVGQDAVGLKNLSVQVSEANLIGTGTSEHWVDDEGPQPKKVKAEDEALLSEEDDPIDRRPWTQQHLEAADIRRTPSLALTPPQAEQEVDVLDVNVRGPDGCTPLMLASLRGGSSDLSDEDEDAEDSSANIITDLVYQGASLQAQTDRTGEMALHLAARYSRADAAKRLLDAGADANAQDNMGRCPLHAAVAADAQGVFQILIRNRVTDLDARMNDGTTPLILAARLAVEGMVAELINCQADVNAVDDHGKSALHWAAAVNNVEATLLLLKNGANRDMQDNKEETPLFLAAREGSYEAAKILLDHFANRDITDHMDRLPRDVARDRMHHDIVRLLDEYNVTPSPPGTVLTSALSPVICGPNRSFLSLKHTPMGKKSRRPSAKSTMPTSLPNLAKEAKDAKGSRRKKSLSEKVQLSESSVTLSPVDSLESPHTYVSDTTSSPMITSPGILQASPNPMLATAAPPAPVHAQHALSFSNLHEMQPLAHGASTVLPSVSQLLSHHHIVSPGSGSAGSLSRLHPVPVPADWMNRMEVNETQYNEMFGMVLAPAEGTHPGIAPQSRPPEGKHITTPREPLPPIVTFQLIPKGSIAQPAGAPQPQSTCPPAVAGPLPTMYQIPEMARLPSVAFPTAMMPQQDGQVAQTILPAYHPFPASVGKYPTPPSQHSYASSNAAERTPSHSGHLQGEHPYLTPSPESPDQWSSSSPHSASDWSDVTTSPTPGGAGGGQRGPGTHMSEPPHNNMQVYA
Chain of Torsin-1A-interacting protein 2 (Homo sapiens) (Q8NFQ8 whole entry, looked up): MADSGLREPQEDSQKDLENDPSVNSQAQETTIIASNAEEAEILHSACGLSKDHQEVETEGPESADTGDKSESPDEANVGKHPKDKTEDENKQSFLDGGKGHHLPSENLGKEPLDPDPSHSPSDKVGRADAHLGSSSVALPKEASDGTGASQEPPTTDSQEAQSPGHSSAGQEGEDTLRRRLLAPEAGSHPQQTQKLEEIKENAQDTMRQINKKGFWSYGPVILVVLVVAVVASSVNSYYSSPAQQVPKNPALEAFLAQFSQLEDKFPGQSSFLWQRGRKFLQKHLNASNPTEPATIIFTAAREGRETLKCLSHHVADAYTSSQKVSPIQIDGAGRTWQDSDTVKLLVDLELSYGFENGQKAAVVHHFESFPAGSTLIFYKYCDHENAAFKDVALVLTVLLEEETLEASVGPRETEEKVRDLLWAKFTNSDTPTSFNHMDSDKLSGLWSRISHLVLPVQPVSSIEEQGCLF
Chain of Pro-neuregulin-1, membrane-bound isoform (Homo sapiens) (Q02297 whole entry, looked up, the tested form may be a part, canonical isoform): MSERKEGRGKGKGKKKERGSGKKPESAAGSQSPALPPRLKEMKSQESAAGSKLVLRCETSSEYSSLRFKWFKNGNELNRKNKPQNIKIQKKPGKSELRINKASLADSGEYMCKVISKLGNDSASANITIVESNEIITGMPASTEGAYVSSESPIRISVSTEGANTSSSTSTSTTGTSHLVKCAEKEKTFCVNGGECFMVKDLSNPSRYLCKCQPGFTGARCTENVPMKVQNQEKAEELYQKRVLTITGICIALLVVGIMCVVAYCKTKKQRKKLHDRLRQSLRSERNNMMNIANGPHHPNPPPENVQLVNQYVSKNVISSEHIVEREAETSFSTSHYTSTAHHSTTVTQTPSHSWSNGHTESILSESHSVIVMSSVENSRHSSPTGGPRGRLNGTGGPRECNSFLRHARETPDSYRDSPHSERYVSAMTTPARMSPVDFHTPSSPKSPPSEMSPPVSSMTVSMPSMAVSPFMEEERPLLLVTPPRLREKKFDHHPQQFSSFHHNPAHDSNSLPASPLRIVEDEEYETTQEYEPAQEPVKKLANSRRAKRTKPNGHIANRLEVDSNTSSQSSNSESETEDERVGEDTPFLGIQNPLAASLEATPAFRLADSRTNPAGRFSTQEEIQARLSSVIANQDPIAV

`[N-]=[N+]=NCc1ccccc1C[C@]1(C(=O)N2CCOCC2)N=C(c2ccc(OCCCO)cc2)O[C@H]1c1ccccc1`: the composite z-score was 0.303 in assay [1]; 0.18 in assay [2]; -0.0455 in assay [3]; 0.686 in assay [4]; 0.412 in assay [5]; 0.766 in [6]. In addition, the composite z-score was 0.542 in [7]; 0.912 in assay [9]; -0.0994 in assay [10]; 1.46 in [11]; 2.33 in [15]; -0.162 in assay [17]. In addition, the values for the composite z-score in assay [18], in assay [19] and in assay [20] were 1.15, 0.673 and -0.0509, respectively. Moreover, the z-score is -3.67 (inactive) in assay [8]; -0.432 (inactive) in assay [12]; -9.19 (active) in assay [13]; 31.6 (active) in assay [14]; 1.33 (inactive) in assay [16].
As to `CCN(CC)c1ccc(N2CC=CC34O[C@@H]5/C=C\CCCOC(=O)C5[C@H]3C(=O)N(CCCO)[C@@H]4C2=O)cc1` (stereo not given in full), the composite z-score in [1] was 0.485; in [2], -0.701; in [3], -0.113; in assay [4], -0.883; in assay [5], -0.991; in assay [6] it was 1.45. The composite z-score is 0.657 in assay [7]; -1.19 in assay [9]; -0.137 in assay [10]; 1.42 in assay [11]; 3.65 in assay [15]; -0.158 in assay [17]. For the same compound, the composite z-score in [18] was -1.03; in assay [19], -0.21; in assay [20], -0.287. For the same compound, the z-score was 2.31 (inactive) in [8]; -1.14 (inactive) in assay [12]; -0.249 (inactive) in assay [13]; -0.511 (inactive) in assay [14]; -0.204 (inactive) in [16].
Turning to `C=CCOC(=O)[C@@H]1[C@H]2C(=O)O[C@H](c3ccccc3)[C@H](c3ccccc3)N2[C@H](c2ccc(OCCOC(=O)[C@H]3C[C@H]4C(=O)N[C@@H](Cc5ccccc5)C(=O)N4[C@H]3c3ccc(O)cc3)cc2)[C@@]12C(=O)Nc1ccc(I)cc12`, the composite z-score in assay [1] was -0.248; in [2] it was 1.33; in assay [3], -0.0939; in assay [4], 0.459; in assay [5] it was 1.11; in assay [6], 0.846. Also, the composite z-score in assay [7] was 1.3; in [9] it was 0.248; in assay [10], -0.0994; in assay [11], 1.54; in assay [15], 1.83; in assay [17], -0.0879. Also, the composite z-score was 0.906 in [18], 1.09 in [19] and 0.128 in assay [20]. The z-score was 1.16 (inactive) in assay [8]; 2.61 (inactive) in [12]; -1.76 (inactive) in [13]; 0.88 (inactive) in [14]; -1.96 (inactive) in [16].
On to `COc1ccc([Si](C)(C)[C@@H]2[C@@H](CCO)O[C@]3(C(=O)N(Cc4cccc(N(C=O)c5ccccc5)c4)c4ccccc43)[C@H]2C)cc1`, for which the composite z-score was 0.318 in [1]; 0.526 in [2]; -0.0784 in assay [3]; -0.126 in assay [4]; 0.199 in assay [5]; 0.835 in assay [6]. The composite z-score in assay [7] was 0.787; in assay [9], 0.316; in [10], 0.0524; in assay [11], 1.12; in assay [15], 0.745; in assay [17], -0.0719. Moreover, the results for the composite z-score in assay [18], in assay [19] and in assay [20] were 0.145, 0.258 and -0.201, respectively. In addition, the z-score is -0.198 (inactive) in assay [8]; 1.35 (inactive) in assay [12]; 0.946 (inactive) in assay [13]; 9.98 (active) in assay [14]; 1.03 (inactive) in assay [16].
Turning to `CN1C(=O)C2C=CC(C(O)c3ccccc3)N(NC(=O)OC(C)(C)C)C2C1=O` (stereo not given), the composite z-score in [1] is -0.366; in assay [2], 0.583; in [3], 0.0728; in assay [4] it was 0.268; in assay [5] it was 1.34; in [6], 0.871. The composite z-score in assay [7] is 0.792; in [9], 0.868; in assay [10], -0.0645; in assay [11], 0.408; in assay [15] it was 2.93; in assay [17], 0.0875. Besides, the composite z-score was -0.201 in assay [18], 0.497 in [19] and 0.0182 in [20]. Besides, the z-score in assay [8] is 1.82 (inactive); in assay [12], 0.382 (inactive); in assay [13], 1.52 (inactive); in assay [14], 1.45 (inactive); in assay [16], -0.828 (inactive).
